Assay results published in PubChem BioAssay AID1159580 (chemical genetic matrix, 2015).
Out of some 5,500 compounds screened, about 2,000 (36%) were called active. Roughly 18% stayed inconclusive and do not appear here. No stated cut-off is given here; in the data, active means normalized growth mostly below about 0.91 (no sharp cut-off); inconclusive means no clear call, values can overlap the other calls; inactive means mostly above about 0.92. This is one part of the list.

Assay: chemical genetic growth profiling, strain panel (AID 1159580);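 further: tested at 20 µM; growth read once vehicle control cultures reached saturation at 30 °C; 1 = growth at the plate median or of vehicle wells; lower values mean less growth of the strain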
Conditions: growth OD

Measured: normalized growth

CC(C)CCCC(C)C1CCC2C3CC[C@H]4C[C@@H](O)CC[C@]4(C)C3CC[C@]12C (stereo not given in full)
inactive: S. cerevisiae deletion strains, locus YAL013W, strain DEP1, hits give low values 1 | S. cerevisiae deletion strains, locus YBR021W, strain FUR4, hits give low values 1 | S. cerevisiae deletion strains, locus YBR229C, strain ROT2, hits give low values 1.01 | S. cerevisiae deletion strains, locus YCL029C, strain bik1, hits give low values 1.03 | S. cerevisiae deletion strains, locus YDL035C, strain GPR1, hits give low values 1 | S. cerevisiae deletion strains, locus YDL074C, strain BRE1, hits give low values 1.02 | S. cerevisiae deletion strains, locus YDL101C, strain DUN1, hits give low values 1.01 | S. cerevisiae deletion strains, locus YDL185W, strain tfp1, hits give low values 1.01 | S. cerevisiae deletion strains, locus YDL192W, strain arf1, hits give low values 1.01 | S. cerevisiae deletion strains, locus YDR101C, strain arx1, hits give low values 1.04 | S. cerevisiae deletion strains, locus YDR162C, strain NBP2, hits give low values 0.987 | S. cerevisiae deletion strains, locus YDR318W, strain mcm21, hits give low values 0.984 | S. cerevisiae deletion strains, locus YDR388W, hits give low values 0.997 | S. cerevisiae deletion strains, locus YDR502C, strain sam2, hits give low values 1.03 | S. cerevisiae deletion strains, locus YEL061C, strain CIN8, hits give low values 0.995 | S. cerevisiae deletion strains, locus YER110C, hits give low values 1 | S. cerevisiae deletion strains, locus YER155C, strain BEM2, hits give low values 0.997 | S. cerevisiae deletion strains, locus YER167W, strain BCK2, hits give low values 0.997 | S. cerevisiae deletion strains, locus YGL078C, strain dbp3, hits give low values 1.02 | S. cerevisiae deletion strains, locus YGL086W, strain mad1, hits give low values 1.03 | S. cerevisiae deletion strains, locus YGL248W, strain PDE1, hits give low values 1 | S. cerevisiae deletion strains, locus YGR135W, strain pre9, hits give low values 0.99 | S. cerevisiae deletion strains, locus YGR229C, strain SMI1, hits give low values 1 | S. cerevisiae deletion strains, locus YGR252W, strain gcn5, hits give low values 0.96 | S. cerevisiae deletion strains, locus YHR030C, strain SLT2, hits give low values 0.996 | S. cerevisiae deletion strains, locus YHR079C, strain IRE1 (second series), hits give low values 0.995 | S. cerevisiae deletion strains, locus YHR094C, strain hxt1, hits give low values 0.995 | S. cerevisiae deletion strains, locus YHR129C, strain ARP1, hits give low values 1.01 | S. cerevisiae deletion strains, locus YHR200W, strain rpn10, hits give low values 1.01 | S. cerevisiae deletion strains, locus YIL066C, strain RNR3, hits give low values 1 | S. cerevisiae deletion strains, locus YIL073C, strain SPO22, hits give low values 1.02 | S. cerevisiae deletion strains, locus YIL125W, strain kgd1, hits give low values 1.01 | S. cerevisiae deletion strains, locus YIR030C, strain dcg1, hits give low values 1 | S. cerevisiae deletion strains, locus YJL095W, strain BCK1, hits give low values 0.997 | S. cerevisiae deletion strains, locus YJL134W, strain LCB3, hits give low values 1.01 | S. cerevisiae deletion strains, locus YJL168C, strain set2, hits give low values 1 | S. cerevisiae deletion strains, locus YJL187C, strain SWE1 (second series), hits give low values 1.01 | S. cerevisiae deletion strains, locus YJR043C, strain POL32, hits give low values 0.988 | S. cerevisiae deletion strains, locus YKL009W, strain mrt4, hits give low values 0.997 | S. cerevisiae deletion strains, locus YKL068W, hits give low values 0.999 | S. cerevisiae deletion strains, locus YKL085W, strain MDH1 (second series), hits give low values 0.994 | S. cerevisiae deletion strains, locus YKL085W, strain MDH1, hits give low values 0.994 | S. cerevisiae deletion strains, locus YKL190W, strain CNB1, hits give low values 0.994 | S. cerevisiae deletion strains, locus YKR001C, strain vps1, hits give low values 1.01 | S. cerevisiae deletion strains, locus YLR039C, strain RIC1, hits give low values 1.05 | S. cerevisiae deletion strains, locus YLR058C, strain SHM2, hits give low values 0.987 | S. cerevisiae deletion strains, locus YLR102C, strain apc9, hits give low values 1.01 | S. cerevisiae deletion strains, locus YLR262C, strain YPT6, hits give low values 1.08 | S. cerevisiae deletion strains, locus YLR268W, strain sec22, hits give low values 1.04 | S. cerevisiae deletion strains, locus YLR330W, strain CHS5, hits give low values 0.989 | S. cerevisiae deletion strains, locus YLR342W, strain FKS1 (second series), hits give low values 1.01 | S. cerevisiae deletion strains, locus YLR371W, strain rom2, hits give low values 1 | S. cerevisiae deletion strains, locus YLR418C, strain cdc73, hits give low values 1.01 | S. cerevisiae deletion strains, locus YML016C, strain PPZ1, hits give low values 1.01 | S. cerevisiae deletion strains, locus YML032C, strain rad52, hits give low values 0.975 | S. cerevisiae deletion strains, locus YML124C, strain tub3, hits give low values 0.996 | S. cerevisiae deletion strains, locus YMR078C, strain ctf18, hits give low values 1 | S. cerevisiae deletion strains, locus YMR223W, strain ubp8, hits give low values 0.989 | S. cerevisiae deletion strains, locus YMR263W, strain SAP30, hits give low values 0.999 | S. cerevisiae deletion strains, locus YMR307W, strain GAS1, hits give low values 1.06 | S. cerevisiae deletion strains, locus YNL067W, strain RPL9B, hits give low values 1.01 | S. cerevisiae deletion strains, locus YNL128W, strain TEP1, hits give low values 0.972 | S. cerevisiae deletion strains, locus YNL233W, strain BNI4, hits give low values 1.01 | S. cerevisiae deletion strains, locus YNL250W, strain rad50, hits give low values 0.997 | S. cerevisiae deletion strains, locus YNL271C, strain bni1, hits give low values 1.01 | S. cerevisiae deletion strains, locus YNL298W, strain CLA4, hits give low values 1 | S. cerevisiae deletion strains, locus YNL307C, strain MCK1, hits give low values 1.01 | S. cerevisiae deletion strains, locus YNL322C, strain KRE1, hits give low values 0.998 | S. cerevisiae deletion strains, locus YNR052C, strain pop2, hits give low values 0.996 | S. cerevisiae deletion strains, locus YOL012C, strain htz1 1.64 | S. cerevisiae deletion strains, locus YOL147C, strain pex11, hits give low values 1 | S. cerevisiae deletion strains, locus YOR061W, strain CKA2, hits give low values 0.997 | S. cerevisiae deletion strains, locus YOR069W, strain VPS5, hits give low values 1 | S. cerevisiae deletion strains, locus YOR136W, strain idh2, hits give low values 1.01 | S. cerevisiae deletion strains, locus YOR144C, strain elg1, hits give low values 1 | S. cerevisiae deletion strains, locus YOR184W, strain ser1, hits give low values 1.03 | S. cerevisiae deletion strains, locus YOR316C, strain cot1, hits give low values 1 | S. cerevisiae deletion strains, locus YPL055C, strain LGE1, hits give low values 0.992 | S. cerevisiae deletion strains, locus YPL241C, strain CIN2, hits give low values 0.99 | S. cerevisiae deletion strains, locus YPR119W, strain clb2, hits give low values 0.998 | S. cerevisiae deletion strains, locus YPR141C, strain kar3, hits give low values 1 | S. cerevisiae deletion strains, locus YPR163C, strain tif3, hits give low values 1 | S. cerevisiae deletion strains, locus YPR167C, strain met16, hits give low values 0.994 | S. cerevisiae deletion strains, strain wtn01, hits give low values 1.04 | S. cerevisiae strains, strain wild type, hits give low values 0.976
